What all share (conditions): mRNA level, 48 h; actives raise or lower the signal
Read-out in experiment [1]: Interleukin 6 Receptor (IL6R), IL6R (gene 3570)
Briefly: LTEA_HepaRG_IL6R: Life Technologies and Expression Analysis (LTEA) Assay for Interleukin 6 Receptor (IL6R) using HepaRG (AID 2283510).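 For AC50: differentiated human HepaRG liver cells in serum-free induction medium; TaqMan qRT-PCR signal normalized to ACTB GAPDH and POLR2A housekeeping genes.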 Summed up:
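Concentration-response in human liver HepaRG cells: eight concentrations from 100 uM downward by half-logs, 48 h exposure, 0.5% DMSO vehicle. IL6R mRNA change measured by qRT-PCR and fitted in both directions relative to vehicle.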

Read-out in experiment [2]: Potassium channel subfamily K member 1 (KCNK1), KCNK1 (gene 3775)
In words: LTEA_HepaRG_KCNK1: Life Technologies and Expression Analysis (LTEA) Assay for Potassium channel subfamily K member 1 (KCNK1) using HepaRG (AID 2283511). Summed up: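 Gain or loss of KCNK1 mRNA is the read-out, quantified by qRT-PCR against three housekeeping genes after 48 h chemical treatment of human HepaRG liver cells. Concentrations ran from 100 uM downward in half-log steps, vehicle 0.5% DMSO.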

Read-out in experiment [3]: Keratin 19 (KRT19), KRT19 (gene 3880)
In words: LTEA_HepaRG_KRT19: Life Technologies and Expression Analysis (LTEA) Assay for Keratin 19 (KRT19) using HepaRG (AID 2283512). The method, boiled down:
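Readout is qRT-PCR of KRT19 mRNA, normalized to ACTB, GAPDH and POLR2A, from HepaRG cells treated 48 h with eight-point half-log dilutions topping at 100 uM. Activity in either direction is scored relative to 0.5% DMSO vehicle.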

Read-out in experiment [4]: JUN Transcription Factor, JUN (gene 3725)
In words: LTEA_HepaRG_JUN: Life Technologies and Expression Analysis (LTEA) Assay for JUN Transcription Factor using HepaRG (AID 2283513). Summed up: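 Human HepaRG liver cells receive test chemicals in 0.5% DMSO for 48 h across an eight-point range topping at 100 uM. Expression changes in JUN are scored in both directions against the DMSO vehicle.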

Read-out in experiment [5]: Lipase C (LIPC), LIPC (gene 3990)
Briefly: LTEA_HepaRG_LIPC: Life Technologies and Expression Analysis (LTEA) Assay for Lipase C (LIPC) using HepaRG (AID 2283514). The method, boiled down:
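Read-out is LIPC transcript level by TaqMan qRT-PCR, normalized to three housekeeping genes, after 48 h chemical treatment of human HepaRG liver cells. Curves span eight concentrations topping at 100 uM; activity in either direction scored relative to 0.5% DMSO.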

Read-out in experiment [6]: Lipoprotein lipase (LPL), LPL (gene 4023)
Briefly: LTEA_HepaRG_LPL: Life Technologies and Expression Analysis (LTEA) Assay for Lipoprotein lipase (LPL) using HepaRG (AID 2283515). The method, boiled down: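 Read-out is LPL transcript level by qRT-PCR, normalized to three housekeeping genes and fitted bidirectionally against the DMSO control. Human HepaRG cells received chemicals for 48 h at up to 100 uM.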

Read-out in experiment [7]: MicroRNA 122 (MIR122), gene 406906
Briefly: LTEA_HepaRG_MIR122: Life Technologies and Expression Analysis (LTEA) Assay for MicroRNA 122 (MIR122) using HepaRG (AID 2283516). Note: the transcript read is the microRNA miR-122. The method, boiled down: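 HepaRG, 48 h exposure, 8-pt half-log from 100 uM, 0.5% DMSO; TaqMan qRT-PCR; bidirectional fit vs DMSO.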

Read-out in experiment [8]: matrix metalloproteinase-10 (MMP10), MMP10 (gene 4319)
Briefly: LTEA_HepaRG_MMP10: Life Technologies and Expression Analysis (LTEA) Assay for matrix metalloproteinase-10 (MMP10) using HepaRG (AID 2283517). Summed up:
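Gain or loss of MMP10 mRNA is fitted relative to the 0.5% DMSO vehicle. The human hepatic line HepaRG receives a 48-hour serum-free exposure, in duplicate, with a maximum concentration of 100 uM.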

Read-out in experiment [9]: MYC, MYC (gene 4609)
In words: LTEA_HepaRG_MYC: Life Technologies and Expression Analysis (LTEA) Assay for MYC using HepaRG (AID 2283518). Summed up: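 Expression changes were scored by TaqMan qRT-PCR with ACTB, GAPDH and POLR2A normalization. Cultures in serum-free induction medium received duplicate 8-point concentration series, highest 100 uM, for 48 h; DMSO (0.5%) served as baseline.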

Read-out in experiment [10]: matrix metalloproteinase-3 (MMP3), MMP3 (gene 4314)
In words: LTEA_HepaRG_MMP3: Life Technologies and Expression Analysis (LTEA) Assay for matrix metalloproteinase-3 (MMP3) using HepaRG (AID 2283519). Summed up:
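HepaRG, human; 48 h dosing, 8 conc. (max 100 uM, half-log), duplicate, 0.5% DMSO. Readout: MMP3 transcript by Fluidigm TaqMan qRT-PCR, ACTB/GAPDH/POLR2A-normalised. Gain or loss fitted vs DMSO.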

Read-out in experiment [11]: Nuclear factor NF-kappa-B p105 subunit (Homo sapiens) (UniProt P19838)
Briefly: LTEA_HepaRG_NFKB1: Life Technologies and Expression Analysis (LTEA) Assay for Nuclear Factor Kappa B Subunit 1 (NFKB1) using HepaRG (AID 2283521).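 For outcome: differentiated human HepaRG liver cells in serum-free induction medium.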 Summed up: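 NFKB1 transcript was measured by TaqMan qRT-PCR on Fluidigm arrays, normalised to three housekeeping genes and fitted in both directions against 0.5% DMSO. HepaRG cells were dosed in duplicate for 48 h in serum-free induction medium, eight half-log steps from 100 uM.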

Read-out in experiment [12]: Protein phosphatase 2A (PPP2R4), PTPA (gene 5524)
In words: LTEA_HepaRG_PPP2R4: Life Technologies and Expression Analysis (LTEA) Assay for Protein phosphatase 2A (PPP2R4) using HepaRG (AID 2283522). The method, boiled down:
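Gene-expression endpoint in HepaRG hepatic cells: 48 h treatment across eight half-log concentrations up to 100 uM in 0.5% DMSO. PPP2R4 mRNA by qRT-PCR, normalized to three endogenous control genes.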

Read-out in experiment [13]: Phosphatase and tensin (PTEN), PTEN (gene 5728)
Briefly: LTEA_HepaRG_PTEN: Life Technologies and Expression Analysis (LTEA) Assay for Phosphatase and tensin (PTEN) using HepaRG (AID 2283523). The method, boiled down: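 Read-out is PTEN transcript level by multiplexed TaqMan qRT-PCR after 48 h chemical treatment of human HepaRG cultures in serum-free induction medium. Concentrations spanned 100 uM downward in half-log steps, 0.5% DMSO throughout; activity fitted in both directions against vehicle.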

Read-out in experiment [14]: solute carrier (SLC22A1), SLC22A1 (gene 6580)
Briefly: LTEA_HepaRG_SLC22A1: Life Technologies and Expression Analysis (LTEA) Assay for solute carrier (SLC22A1) using HepaRG (AID 2283524).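 For AC50: differentiated human HepaRG liver cells in serum-free induction medium.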 The method, boiled down: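 HepaRG (human liver line), 48 h dosing in serum-free induction medium; 8 conc., half-log down from 100 uM, 0.5% DMSO vehicle, duplicates. Endpoint: SLC22A1 mRNA, qRT-PCR, housekeeping-normalized; gain/loss fit vs DMSO.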

Read-out in experiment [15]: NAD(P)H dehydrogenase [quinone] 1 (NQO1), NQO1 (gene 1728)
Briefly: LTEA_HepaRG_NQO1: Life Technologies and Expression Analysis (LTEA) Assay for NAD(P)H dehydrogenase [quinone] 1 (NQO1) using HepaRG (AID 2283526). Summed up:
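Human HepaRG hepatic cells received chemicals for 48 h in serum-free induction medium with 0.5% DMSO, up to 100 uM. Expression was assessed by TaqMan qRT-PCR against housekeeping controls and fitted bidirectionally against DMSO.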

Read-out in experiment [16]: Nuclear factor erythroid 2-related factor 2 (Homo sapiens) (UniProt Q16236)
Briefly: LTEA_HepaRG_NFE2L2: Life Technologies and Expression Analysis (LTEA) Assay for Nuclear factor erythroid 2-related factor 2 (NFE2L2) Transcription Factor using HepaRG (AID 2283527). Summed up:
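Transcript level of NFE2L2 is the read-out, measured by microfluidic TaqMan qRT-PCR and normalized to three housekeeping genes. Human HepaRG cultures received test chemical for 48 h at up to 100 uM in half-log steps. Gain or loss of signal is fitted relative to 0.5% DMSO.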

Read-out in experiment [17]: succinate dehydrogenase complex iron sulfur subunit B (SDHB), SDHB (gene 6390)
Briefly: LTEA_HepaRG_SDHB: Life Technologies and Expression Analysis (LTEA) Assay for succinate dehydrogenase complex iron sulfur subunit B (SDHB) using HepaRG (AID 2283528). The method, boiled down: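 SDHB transcript level read by TaqMan qRT-PCR, housekeeping-normalised (ACTB, GAPDH, POLR2A), after 48 h chemical treatment of plated HepaRG cells; eight concentrations top 100 uM, half-log steps, 0.5% DMSO, duplicates; fitted both directions against DMSO.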

Read-out in experiment [18]: Signal transducer and activator of transcription 3 (Homo sapiens) (UniProt P40763)
Briefly: LTEA_HepaRG_STAT3: Life Technologies and Expression Analysis (LTEA) Assay for Signal transducer and activator of transcription (STAT3) using HepaRG (AID 2283529). The method, boiled down:
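Read-out is STAT3 mRNA level by qRT-PCR, normalized to three housekeeping genes, in human HepaRG liver cells treated for 48 h. Concentrations ran from 100 uM downward in half-log steps; curves were fitted for gain or loss relative to 0.5% DMSO.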

Read-out in experiment [19]: Paternally Expressed 10 (PEG10), PEG10 (gene 23089)
In words: LTEA_HepaRG_PEG10: Life Technologies and Expression Analysis (LTEA) Assay for Paternally Expressed 10 (PEG10) using HepaRG (AID 2283520).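 For AC50: PEG10 transcript by qRT-PCR normalised to ACTB GAPDH and POLR2A.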 Summed up:
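Chemicals tested on HepaRG cells for 48 h, highest concentration 100 uM. PEG10 expression assessed by qRT-PCR relative to DMSO control.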

Read-out in experiment [20]: Pyruvate Dehydrogenase Kinase 4 (PDK4), PDK4 (gene 5166)
Briefly: LTEA_HepaRG_PDK4: Life Technologies and Expression Analysis (LTEA) Assay for Pyruvate Dehydrogenase Kinase 4 (PDK4) using HepaRG (AID 2283525). The method, boiled down: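 In this multiplexed human HepaRG expression assay, cells are treated 48 h with test chemicals across an eight-point range starting at 100 uM. PDK4 mRNA changes, normalized to ACTB/GAPDH/POLR2A, are fitted in both directions relative to vehicle.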

Molecules are shown by their SMILES. Where “and” joins values, the source holds several entries; their conditions need not be identical. Identical values can stand only once. A structure can be active in one record and inactive in another. Calls of active or inactive are those of the source. Rule for the calls: active = hit-call score of the fitted dose curve at least 0.9, where 1 is the maximum; inactive = score below 0.9.

Sequence of Nuclear factor NF-kappa-B p105 subunit (Homo sapiens) (P19838 whole entry, looked up): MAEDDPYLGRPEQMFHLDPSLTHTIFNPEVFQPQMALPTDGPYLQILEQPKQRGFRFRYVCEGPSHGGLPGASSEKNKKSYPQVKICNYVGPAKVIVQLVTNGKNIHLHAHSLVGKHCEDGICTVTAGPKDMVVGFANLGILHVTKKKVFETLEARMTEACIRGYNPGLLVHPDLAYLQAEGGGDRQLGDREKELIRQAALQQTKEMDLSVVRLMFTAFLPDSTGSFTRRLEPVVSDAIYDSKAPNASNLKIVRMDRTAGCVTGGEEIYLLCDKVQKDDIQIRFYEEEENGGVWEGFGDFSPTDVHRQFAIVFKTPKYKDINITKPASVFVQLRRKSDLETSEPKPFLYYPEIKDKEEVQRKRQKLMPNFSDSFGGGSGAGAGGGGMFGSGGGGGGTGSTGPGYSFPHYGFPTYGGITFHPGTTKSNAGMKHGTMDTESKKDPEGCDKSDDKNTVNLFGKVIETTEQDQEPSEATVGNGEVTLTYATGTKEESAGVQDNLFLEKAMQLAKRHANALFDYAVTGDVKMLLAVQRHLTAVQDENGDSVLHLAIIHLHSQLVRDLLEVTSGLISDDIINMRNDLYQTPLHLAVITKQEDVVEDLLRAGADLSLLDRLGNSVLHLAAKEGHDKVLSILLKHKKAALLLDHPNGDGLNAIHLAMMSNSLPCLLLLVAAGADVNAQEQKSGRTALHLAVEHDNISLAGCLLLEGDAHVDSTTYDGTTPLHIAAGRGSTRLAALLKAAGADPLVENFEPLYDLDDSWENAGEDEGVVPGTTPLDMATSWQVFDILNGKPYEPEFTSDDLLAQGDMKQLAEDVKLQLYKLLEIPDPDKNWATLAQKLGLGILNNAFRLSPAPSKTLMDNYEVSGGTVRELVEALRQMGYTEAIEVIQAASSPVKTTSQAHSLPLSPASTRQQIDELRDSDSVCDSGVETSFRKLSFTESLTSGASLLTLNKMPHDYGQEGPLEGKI
Sequence of Nuclear factor erythroid 2-related factor 2 (Homo sapiens) (Q16236 whole entry, looked up): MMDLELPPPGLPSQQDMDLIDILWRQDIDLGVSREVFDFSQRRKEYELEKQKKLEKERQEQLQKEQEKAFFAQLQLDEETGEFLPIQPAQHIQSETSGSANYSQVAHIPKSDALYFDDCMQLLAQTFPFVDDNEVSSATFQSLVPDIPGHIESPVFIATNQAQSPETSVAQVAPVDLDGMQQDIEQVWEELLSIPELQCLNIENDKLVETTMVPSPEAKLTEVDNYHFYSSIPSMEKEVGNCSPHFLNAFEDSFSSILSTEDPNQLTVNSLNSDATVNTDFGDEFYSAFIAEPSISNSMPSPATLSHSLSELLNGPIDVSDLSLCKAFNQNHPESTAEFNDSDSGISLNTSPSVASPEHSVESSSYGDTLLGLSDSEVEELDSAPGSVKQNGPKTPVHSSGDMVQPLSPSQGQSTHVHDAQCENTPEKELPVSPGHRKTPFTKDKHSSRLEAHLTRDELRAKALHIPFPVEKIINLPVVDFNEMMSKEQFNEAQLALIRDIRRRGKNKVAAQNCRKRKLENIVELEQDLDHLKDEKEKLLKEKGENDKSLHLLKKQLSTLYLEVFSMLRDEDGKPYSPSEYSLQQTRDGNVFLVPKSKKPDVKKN
Sequence of Signal transducer and activator of transcription 3 (Homo sapiens) (P40763 whole entry, looked up): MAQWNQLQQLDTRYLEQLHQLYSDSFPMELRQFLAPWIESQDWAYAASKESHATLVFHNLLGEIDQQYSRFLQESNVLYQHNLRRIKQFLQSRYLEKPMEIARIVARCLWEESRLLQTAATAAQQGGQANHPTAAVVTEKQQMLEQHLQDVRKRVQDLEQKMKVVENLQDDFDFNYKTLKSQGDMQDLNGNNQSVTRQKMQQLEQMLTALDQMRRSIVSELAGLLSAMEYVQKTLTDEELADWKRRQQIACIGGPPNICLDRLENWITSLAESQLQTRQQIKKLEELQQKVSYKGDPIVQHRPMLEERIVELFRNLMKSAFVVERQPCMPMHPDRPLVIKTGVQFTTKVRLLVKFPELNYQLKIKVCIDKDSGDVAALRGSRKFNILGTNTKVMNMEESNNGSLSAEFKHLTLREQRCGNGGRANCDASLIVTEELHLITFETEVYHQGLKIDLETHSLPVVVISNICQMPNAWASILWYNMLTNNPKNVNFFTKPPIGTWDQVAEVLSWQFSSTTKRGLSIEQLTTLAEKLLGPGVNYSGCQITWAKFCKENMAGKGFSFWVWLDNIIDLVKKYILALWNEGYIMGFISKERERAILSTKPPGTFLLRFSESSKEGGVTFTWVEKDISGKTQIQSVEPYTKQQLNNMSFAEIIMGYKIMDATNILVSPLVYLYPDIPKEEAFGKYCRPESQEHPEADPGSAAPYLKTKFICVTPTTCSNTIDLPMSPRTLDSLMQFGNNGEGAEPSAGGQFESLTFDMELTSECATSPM

For the compound `CNC(=O)Oc1ccccc1OC(C)C`, the call in experiment [1], in experiment [2], in [3], in experiment [4], in experiment [5] and in experiment [6] was inactive. The result in experiment [7], in experiment [8], in experiment [9], in experiment [10], in [11] and in experiment [12] was inactive. Further, the compound was classed as inactive in experiment [13], in experiment [14], in [15], in [16], in experiment [17] and in [18].
Usually AC50 stands for the concentration at which the activity in the assay is half-maximal. On to `CCOC1Oc2ccc(OS(C)(=O)=O)cc2C1(C)C` (centres undefined), for which the concentration at half-maximal activity (AC50) in experiment [1] was 60.7 µM (active); in experiment [3], 66 µM (active); in experiment [5] it was 74 µM (active); in [6], 76.4 µM (active); in [7], 78.7 µM (active); in [9] it was 77.7 µM (active). For the same compound, the AC50 is 9.92 µM (active) in [11], 71.9 µM (active) in [14], 9.92 µM (active) in [17] and 21.4 µM (active) in experiment [18]. Besides, the compound was classed as inactive in experiment [2], in experiment [8], in experiment [10], in experiment [12], in experiment [13] and in [15]. For the same compound, the compound was classed as inactive in experiment [16].
On to `Oc1ccc(Cl)cc1Cc1ccccc1`, for which the AC50 was 83.6 µM (active) in experiment [1]; 50.5 µM (active) in experiment [3]; 80.2 µM (active) in experiment [5]; 82.2 µM (active) and 89.3 µM (active) in experiment [6]; 82.4 µM (active) in experiment [7]; 89 µM (active) and 77.3 µM (active) and 78.6 µM (active) in experiment [19]. Moreover, the AC50 in experiment [11] is 15.7 µM (active); in [13], 86 µM (active); in [14], 91.8 µM (active) and 91.6 µM (active); in [20] it was 76.8 µM (active) and 83.6 µM (active). Also, the compound was called inactive in experiment [1], in experiment [2], in experiment [3], in experiment [5], in experiment [6] and in experiment [7]. Also, the result in experiment [8], in experiment [9], in experiment [10], in [11], in experiment [12] and in experiment [13] was inactive. Further, the compound was called inactive in experiment [14], in [20], in experiment [15], in experiment [16], in experiment [17] and in [18].
Turning to `CNC(=O)CSP(=S)(OC)OC`, the call in experiment [1], in experiment [2], in experiment [3], in experiment [5], in experiment [6] and in [7] was inactive. The compound was called inactive in experiment [8], in [9], in [10], in experiment [19], in experiment [12] and in [13]. Also, the outcome in experiment [14], in experiment [15], in experiment [16], in [17] and in experiment [18] was inactive.
`O=C(Nc1ccccc1)Nc1cnns1`: the compound was classed as inactive in experiment [1], in [2], in [4], in experiment [8], in [11] and in experiment [12]. Also, the compound was called inactive in [13], in [15], in experiment [16], in experiment [17] and in experiment [18]. Further, the half-maximal activity concentration (AC50) in experiment [3] is 50 µM (active); in [5] it was 76.9 µM (active); in [6] it was 81.5 µM (active); in [7], 69.2 µM (active); in experiment [9], 87.7 µM (active); in experiment [10] it was 91.2 µM (active). For the same compound, the values for the half-maximal activity concentration (AC50) in [19] and in [14] were 61.5 µM (active) and 70 µM (active), respectively.

These data come from PubChem BioAssay (EPA / NIEHS).
